KB-V1 MDR tox: KB-V1 MDR subline cytotoxicity | KB-V1 MDR cells viability, CellTiter-Glo, 72 h | 400,000 tested, 3.4% active | Potency, µM (doses to about 46.1 µM), usual class: cytotoxic; also: nearly all actives have a fitted effect of over 60% in size
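Cytotoxicity toward P-gp-expressing KB-V1 cells was determined as loss of CellTiter-Glo luminescence after 72 h at 37 degrees C. Compounds were tested in quantitative HTS format across a concentration range, with curves fitted to normalized data.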
SW480 rerep: induces DNA re-replication in SW480 colon adenocarcinoma cells | SW480 DNA re-replication, Hoechst DNA content imaging, 48 h | Potency, µM (doses to about 46.1 µM), actives largely listed as activators | 340,000 tested, 1.8% active | AID 624297; also: nearly all actives have a fitted effect of over 55% in size
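Hoechst fluorescence of nuclei (405 nm excitation, 500-530 nm emission) measured by plate-scanning imager after 48 hr compound exposure at 37 C; re-replication scored as increased number of nuclei with elevated intensity.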
MCF10A rerep: DNA re-replication induction in MCF 10a cells; 350,000 tested, 2.9% active; MCF 10A DNA re-replication, Hoechst nuclear intensity, 48 h; Potency, µM (series often up to 46.1 µM), hits mostly activators; also: nearly all actives have a fitted effect of over 50% in size
IL-1B inflam inh: inhibitors of inflammasome signaling (IL-1 beta secretion). THP-1 LPS/ATP IL-1B secretion, AlphaLISA, 16 h; stronger effect = lower value. activity change, % at 57.5 µM. 360,000 tested, 4.7% active. AID 743279; in the data active = activity change below about -50%; inconclusive = mostly about -30% to -49%
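THP-1 cells pretreated 1 hr with compounds (up to 57.5 uM final), then stimulated with LPS (250 ng/mL final) plus ATP (1.25 mM final); secreted IL-1B measured by AlphaLISA after 16 hr, decreased signal indicating inhibition.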
KB-3-1 tox: kills parental KB-3-1 adenocarcinoma cells. KB-3-1 viability, CellTiter-Glo ATP luminescence, 72 h. Potency, µM (highest dose often 46.1 µM), actives largely listed as cytotoxic. 400,000 tested, 1.4% active; also: nearly all actives have a fitted effect of over 60% in size
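Using CellTiter-Glo luminescence, growth of non-resistant KB-3-1 adenocarcinoma cells is assessed 72 h after pin-tool compound addition at 37 °C. Normalized responses across the concentration series yield fitted curves.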
Of the large screens only hits and unclear results are named; the others gave an inactive call. Rows were chosen to be rich in hits. Some 9.9% of all compounds tested hit in one or more screens of this group. Unless noted, calls follow the shape of the dose curve; as a rule, active = well fitted curve in the direction sought with a large enough effect; inconclusive = small, poorly fitted or top-dose-only effect, or another doubt; inactive = no such curve, though single readings can be large; an effect the other way counts as inactive or inconclusive.

COc1cccc(-c2c[nH]c(=O)[nH]c2=O)c1	KB-V1 MDR tox inconclusive
CCOC(=O)CSc1nc2c(sc(=S)n2Cc2ccco2)c(=O)n1-c1ccccc1	none
CCn1cc(C(=O)NCCc2ccc(Cl)cc2)c(=O)c2cc(S(=O)(=O)N(C)C)ccc21	KB-3-1 tox inconclusive
CCN(CC)CCNC(=O)c1ccc(NC(=O)c2cn(-c3ccc(F)cc3)nc2-c2cccc(OC)c2)cc1	MCF10A rerep inconclusive, IL-1B inflam inh -89.6
COc1nc(Nc2cccc(F)c2)nc(OC)n1	KB-V1 MDR tox 6.5µM, KB-3-1 tox inconclusive
CC(=O)Nc1ccc(C=NNc2ccc([N+](=O)[O-])cc2S(=O)(=O)Nc2ccccc2C(=O)O)cc1	MCF10A rerep 20.6µM
CN(Cc1ccccc1)C(=O)CN1CCN(S(=O)(=O)c2ccc(Cl)c(Cl)c2)CC1	IL-1B inflam inh -54
CC1(C(=O)NCc2cccs2)Cc2c(-c3ccc4c(c3)OCO4)ccnc2O1 (centres undefined)	KB-V1 MDR tox inconclusive, KB-3-1 tox 5.2µM (no result: SW480 rerep, MCF10A rerep)
COC(=O)C[C@@H]1OC[C@H](Cc2ccccc2)N1S(=O)(=O)c1ccc(C)cc1	KB-V1 MDR tox inconclusive (no result: SW480 rerep, MCF10A rerep)
Fc1c(F)c(-n2nnc3ccccc32)c(F)c(F)c1Cl	none
CCS(=O)(=O)N1CCC(c2nc(-c3ccc(C)cc3)no2)CC1	KB-V1 MDR tox inconclusive, KB-3-1 tox inconclusive
CCSc1sccc1C1C(C#N)=C(N)N(c2cccnc2)C2=C1C(=O)CCC2 (centres undefined)	MCF10A rerep inconclusive
NNC(=S)Nc1c(F)cc(F)cc1Br	MCF10A rerep inconclusive
CCN(CC(=O)NC(C)(C)C)C(=O)COc1c(Cl)cc(Cl)c2ccc(C)nc12	KB-V1 MDR tox inconclusive
CCN(CC)CCNC(=O)c1ccc(NC(=O)c2cc(-c3ccco3)nc3ccccc23)cc1	SW480 rerep inconclusive, MCF10A rerep inconclusive, IL-1B inflam inh -88.6
O=C(NCC(c1cccs1)N1CCOCC1)c1cnc(Cl)c(Cl)c1 (centres undefined)	SW480 rerep inconclusive, IL-1B inflam inh -98 (no result: KB-V1 MDR tox, KB-3-1 tox)
CCOC(=O)C1CCN(C(=O)c2ccc(Cl)c(S(=O)(=O)N3CCOCC3)c2)CC1	SW480 rerep inconclusive, MCF10A rerep 13µM
CC(=O)N1CCOCCOCCN(C(C)=O)CCOCC1	KB-V1 MDR tox inconclusive
Cc1cccc(-c2noc(-c3ccc(NC4CCCC4)c([N+](=O)[O-])c3)n2)c1	none (no result: SW480 rerep, MCF10A rerep, IL-1B inflam inh)
CCOc1ccc(C(C(=O)Nc2ccc(F)cc2)N(C(=O)Cn2nnc3ccccc32)C2CC2)cc1 (centres undefined)	KB-V1 MDR tox 23µM, SW480 rerep inconclusive
CC(C)CN1CCN(CC#Cc2ccccc2)CC1CCO (centres undefined)	MCF10A rerep 0.651µM
COc1ccc(NC(=O)Nc2ccc(C(=O)N3CCOCC3)cc2)cc1	none
CCOc1ccc(OCC)c(NC(=O)c2cnn(-c3ccc(F)cc3)c2C2CCN(C(=O)OC(C)(C)C)CC2)c1	KB-V1 MDR tox inconclusive (no result: SW480 rerep, MCF10A rerep, IL-1B inflam inh)
O=C(Nc1ccc(S(=O)(=O)Nc2ncccn2)cc1)c1ccccc1NS(=O)(=O)c1ccc(Cl)cc1	none
CCC1(c2ccc(Cl)cc2)NC(=O)N(CC(=O)NCc2ccc(F)cc2)C1=O (centres undefined)	KB-V1 MDR tox inconclusive, IL-1B inflam inh -53
COc1ccc(C(C)=NNc2ccc([N+](=O)[O-])cc2S(=O)(=O)Nc2ccccc2C(=O)O)c(OC)c1	SW480 rerep inconclusive, MCF10A rerep 9.2µM
O=C(CCNC(=O)c1ccccc1Cl)Nc1ccccc1N1CCCC1	none
COc1cccc(C2c3[nH]c4ccccc4c3CCN2Cc2ncc[nH]2)c1 (centres undefined)	none
N#Cc1nc(-c2ccco2)oc1N1CCCC1	none
CCCOc1ccc(-c2nc(C#N)c(N3CCN(C)CC3)o2)cc1	IL-1B inflam inh inconclusive
N#Cc1ccc(C(=O)NCc2ccc3c(c2)CCN3C(=O)c2ccc(F)cc2)cc1	none (no result: SW480 rerep, MCF10A rerep, IL-1B inflam inh)
COc1cc2cc3c(N)c(C(=O)NCc4ccco4)sc3nc2cc1OC	KB-V1 MDR tox inconclusive, IL-1B inflam inh -58
O=C(Nc1ccc(N2CCOCC2)cc1)c1cccc2ccccc12	KB-V1 MDR tox inconclusive, SW480 rerep 9.2µM, KB-3-1 tox inconclusive
Cc1c(S(=O)(=O)N2CCOCC2)c(=O)n(C)c(=O)n1C	none
Cc1ccc(Nc2nnc(SCC(=O)NCCN3C(=O)CSC3=O)s2)cc1C	none
Cc1cc(C(=O)CN2C(=O)C(=O)N(Cc3ccccc3)C2=O)c(C)n1Cc1ccc(F)cc1	SW480 rerep inconclusive, MCF10A rerep 5.17µM, KB-3-1 tox inconclusive
